Most compounds without a hit are left out; they make up all but 7.4% or so of the library.
Rab9 promoter act = activates the Rab9 promoter | Potency, µM (highest dose often 9.22 µM), without a hit: top-dose activation, negative = inhibition, usual class: activators | 2.8% of 320,000 active | Huh7 Rab9 promoter-luciferase reporter, luminescence, 24 h; note: % of control where 0% means no effect; nearly all actives have a fitted effect of over 60% in size
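Luminescence from Amplite-detected luciferase (10 minutes, ambient) reports Rab9 promoter activation. Before that, stable Rab9-luciferase Huh7 cells (1500/well, reduced-serum OP-MEM I plus 10% FBS) were exposed to compound for 24 hours at 37C.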
NPC1 promoter act = activates the NPC1 promoter. 2.4% of 320,000 active. Potency, µM (top dose mostly 9.22 µM), without a hit: at the highest dose activation, actives largely listed as activators. Huh7 NPC1 promoter luciferase reporter, 24 h; note: % of control where 0% means no effect; nearly all actives have a fitted effect of over 60% in size
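Huh7 cells stably carrying NPC1 promoter–luciferase, plated in Opti-MEM with 10% FBS for 2 h, were exposed to compound in DMSO for 24 h at 37 °C; luciferase reagent was added for 10 min and luminescence read.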
KinaseGlo FLuc = Kinase-Glo luciferase inhibition (counter-screen); Q27757; Potency, µM (titrated, usually from 38.3 µM), inactives show top-dose activity change, negative = inhibition, usual class: inhibitors; 0.28% of 200,000 active; Kinase-Glo luciferase, ATP luminescence, 8 min; note: % is set by controls: 0 for no effect and ±100 for the full control effect; nearly all actives have a fitted effect of over 60% in size
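Kinase-Glo luciferase light output from ATP and luciferin was measured with 10 uM ATP, within the enzyme's linear range. Buffer: 50 mM imidazole pH 7.2, 50 mM KCl, 7 mM MgCl2, 0.01% Tween 20, 0.05% BSA; luminescence read after 8 min at ambient temperature.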
ELG1 genotoxic = induces genotoxicity in HEK293T cells with luciferase-tagged ELG1. HEK293T ELG1-luciferase reporter, luminescence, 16 h. Potency, µM (series often up to 46 µM), for the others: at the top dose activity change, positive = activation, actives largely listed as activators. 1.3% of 330,000 active. AID 504466; note: % of control where 0% means no effect; nearly all actives have a fitted effect of over 60% in size
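Reporter readout depends on ELG1 protein level, which increases with genetic stress. After 16 hr compound exposure at 37 °C, luciferase activity was quantified using ONE-Glo.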
SMN2 splice up = increases expression of the SMN2 splice variant; 2.8% of 210,000 active; Potency, µM (highest dose often 46.1 µM), without a hit: at the highest dose activity change, positive = activation, actives largely listed as activators; HEK293 SMN2-luciferase splicing reporter, luminescence, 30-36 h; AID 1458; note: % of control where 0% means no effect; nearly all actives have a fitted effect of over 55% in size
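HEK293 cells carry an SMN2 […]–luciferase reporter in which exon 7 inclusion puts luciferase in frame. Cells were plated 10-12 h before compound addition, then incubated 30-36 h at 37C. ONE-Glo luminescence was read; sodium butyrate at 4.5 mM final served as control.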
FLuc modulator = inhibits or activates purified firefly luciferase, miR-21 counter-screen; purified FLuc, Km substrates, luminescence inhibition; Potency, µM (doses to about 57.5 µM), inactives show top-dose activity change, negative = inhibition, most hits filed as inhibitors; 6.9% of 360,000 active;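 note: plate controls were vehicle for no effect and reference inhibitor for full effect; nearly all actives have a fitted effect of over 55% in size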
Target sequence (P08659 whole entry, looked up): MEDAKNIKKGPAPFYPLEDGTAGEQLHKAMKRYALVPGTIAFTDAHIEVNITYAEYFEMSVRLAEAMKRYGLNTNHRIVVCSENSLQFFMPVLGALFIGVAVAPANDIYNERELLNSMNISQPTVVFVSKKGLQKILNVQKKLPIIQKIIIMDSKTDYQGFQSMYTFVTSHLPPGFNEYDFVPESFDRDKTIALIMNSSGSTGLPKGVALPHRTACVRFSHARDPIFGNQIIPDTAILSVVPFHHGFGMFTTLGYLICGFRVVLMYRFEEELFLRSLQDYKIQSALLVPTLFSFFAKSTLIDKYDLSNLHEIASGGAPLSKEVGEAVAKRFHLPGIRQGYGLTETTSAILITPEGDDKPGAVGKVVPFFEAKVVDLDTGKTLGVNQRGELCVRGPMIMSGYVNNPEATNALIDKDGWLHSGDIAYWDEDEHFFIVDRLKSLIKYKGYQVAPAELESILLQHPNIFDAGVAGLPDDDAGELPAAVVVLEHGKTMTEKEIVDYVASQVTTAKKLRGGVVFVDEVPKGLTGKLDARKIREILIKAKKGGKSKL
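Purified P. pyralis luciferase, 10 nM final, with Km-level 10 uM D-luciferin and 10 uM ATP in 50 mM Tris acetate pH 7.5, 10 mM Mg acetate, 0.01% Tween-20, 0.05% BSA; 6-point qHTS titration about 60 µM downward; luminescence read.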
* marks the source's active call; other numbers are inactive results. Calls come from the whole dose curve; as a rule, active = well fitted curve in the direction sought with a large enough effect; inconclusive = small, poorly fitted or top-dose-only effect, or another doubt; inactive = no such curve, though single readings can be large; an effect the other way counts as inactive or inconclusive. Potency is the fitted concentration of half-maximal effect.

Screening O=C(COc1ccccc1)NS(=O)(=O)c1ccc(Cl)cc1 returned Rab9 promoter act 5.5%, NPC1 promoter act 15.6%, ELG1 genotoxic 9.8% and FLuc modulator 16.9µM*.
CCOc1ccc(-c2nc(-c3ccccc3C)no2)cc1 was read as Rab9 promoter act 0.447µM*, NPC1 promoter act 0.631µM*, KinaseGlo FLuc inconclusive, ELG1 genotoxic 0.731µM*, SMN2 splice up 1.58µM* and FLuc modulator 1.07µM*.
Cc1cc(C(=O)CSc2nc3ccc(Cl)cc3[nH]2)c(C)n1C was read as Rab9 promoter act 0.7%, NPC1 promoter act -1.5%, KinaseGlo FLuc -8.7%, ELG1 genotoxic -0.2%, SMN2 splice up 19.2% and FLuc modulator -16.7%.
Screening Clc1ccc(-n2ncc3c(NCc4cccnc4)ncnc32)cc1Cl returned Rab9 promoter act 1.12µM*, NPC1 promoter act 0.501µM*, ELG1 genotoxic inconclusive and FLuc modulator 1.07µM*.
Screening CC(=O)NCCOc1ccc2oc3ccccc3c2c1 returned KinaseGlo FLuc 2.0%, SMN2 splice up 4.9% and FLuc modulator 16.9µM*.
Screening O=C(Nc1ccccc1)/C(=C/c1ccc(F)cc1)NC(=O)c1ccco1 returned Rab9 promoter act 0.0%, NPC1 promoter act -1.8%, ELG1 genotoxic 0.9% and FLuc modulator -0.7%.
COc1cccc(CCN2C(=O)C(=O)N([C@@H](CNCc3ccccc3)Cc3ccccc3F)C[C@@H]2C(C)(C)C)c1 was read as Rab9 promoter act -2.8%, NPC1 promoter act -1.0%, ELG1 genotoxic -4.5% and FLuc modulator 3.3%.
COc1cccc(CNC(=O)C2CCN(S(=O)(=O)c3ccc(Br)s3)CC2)c1 was read as Rab9 promoter act 1.9%, NPC1 promoter act 1.7%, ELG1 genotoxic -2.4% and FLuc modulator 3.6%.
For O=C(O)c1cc(-c2ccc(-c3c(-c4ccc5c(c4)OCO5)noc3-c3ccsc3)cc2)nc2ccccc12 the results were Rab9 promoter act 20.6%, NPC1 promoter act inconclusive, ELG1 genotoxic 3.1% and FLuc modulator 19µM*.
`Cc1cccc(NC(=O)c2ccc(S(=O)(=O)N3CCC(C)CC3)cc2)n1` gave Rab9 promoter act -8.2%, NPC1 promoter act -5.8%, ELG1 genotoxic -17.7% and FLuc modulator -3.8%.
COc1cccc(Cn2c(=O)cc(C)c3c(C)nn(C)c32)c1 was read as FLuc modulator -1.4%.
Screening Cc1ccc(C)c(-c2cc(C(=O)NNC(=S)NCC(C)C)c3ccccc3n2)c1 returned Rab9 promoter act -4.5%, NPC1 promoter act -2.8%, ELG1 genotoxic -2.7% and FLuc modulator inconclusive.
Screening NS(=O)(=O)c1ccc(CNC(=O)/C=C/c2ccc(Cl)c(Cl)c2)cc1 returned Rab9 promoter act -1.4%, NPC1 promoter act -2.9%, KinaseGlo FLuc 0.9%, ELG1 genotoxic 1.2%, SMN2 splice up -5.1% and FLuc modulator -2.1%.
Screening S=C(NCCc1ccccc1)Nc1ccc(Nc2ccccc2)cc1 returned Rab9 promoter act -15.2%, NPC1 promoter act 1.0%, KinaseGlo FLuc 2.3%, ELG1 genotoxic -13.5% and FLuc modulator -7.5%.
`O=C(COc1ccccc1F)Nc1ccc(-c2nc3ccccc3s2)cc1` gave Rab9 promoter act 0.631µM* and NPC1 promoter act 0.891µM*.
`CCN(CC)CC(O)CN1c2ccccc2Sc2ccccc21` (stereo not drawn) gave Rab9 promoter act -8.8%, NPC1 promoter act -0.8%, ELG1 genotoxic -2.0% and FLuc modulator 1.4%.
Cc1ccc(NC(=O)c2c(NC(=O)c3ccccc3Cl)sc3c2CCC3)cc1 was read as SMN2 splice up -4.1% and FLuc modulator -17.7%.
`CCN(CC)C(=O)COc1ccc2c3c(c(=O)oc2c1C)CCCC3` gave Rab9 promoter act -3.5%, NPC1 promoter act 0.2%, ELG1 genotoxic 0.4% and FLuc modulator -2.1%.
